Compounds with a hit are over-represented: about 2.2% of the library has one in this group of screens.
FMDV antiviral – foot and mouth disease virus antiviral activity | 1.2% of 410,000 active | Potency, µM (top dose mostly 57.9 µM), without a hit: top-dose activity change, negative = inhibition, usual class: inhibitors | FMDV antiviral cell-based qHTS | AID 1159524; calls by dose curve; tested in HEK293T cells; note: read-out not given here; nearly all actives have a fitted effect of over 45% in size
Giardia FBPA inh-1 – Giardia lamblia aldolase inhibition; A8B2U2; purified Giardia FBPA; Potency, µM (series often up to 59.6 µM), inactives show at the highest dose activity, negative = inhibition, hits mostly inhibitors; 0.71% of 290,000 active; note: nearly all actives have a fitted effect of over 55% in size
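40 nM FBPA preincubated 10 min at RT with compound (up to 57.5 uM final), then substrate plus GAPDH/TPI/NAD/arsenate coupling and diaphorase/resazurin added. Fluorescence read after 20 min at RT, 525/598 nm.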
Vaccinia mCherry – vaccinia inhibition (mCherry reporter); Vaccinia virus mCherry reporter infection, fluorescence; 0.63% of 310,000 active; Potency, µM (doses to about 36.5 µM), without a hit: at the highest dose activity change, negative = inhibition, hits mostly inhibitors; calls by dose curve; tested in A549 cells; note: nearly all actives have a fitted effect of over 35% in size
VACV Venus inh – vaccinia inhibition (Venus reporter). AID 720580. Potency, µM (series often up to 36.5 µM), inactives show top-dose activity change, negative = inhibition, hits mostly inhibitors. 0.46% of 330,000 active. Vaccinia virus Venus reporter expression, fluorescence; calls by dose curve; tested in A549 cells; note: nearly all actives have a fitted effect of over 30% in size
Giardia growth – inhibitors of Giardia lamblia growth | shares compounds with Giardia FBPA inh-1 | Giardia lamblia trophozoite growth inhibition | Potency, µM (series often up to 57.5 µM), inactives show top-dose activity change, negative = inhibition, most hits filed as inhibitors | 5% of 1,500 active | AID 2785;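 note: trophozoites exposed to compound for 48 h at 37 °C; nearly all actives have a fitted effect of over 70% in size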
Mammal cell tox – mammalian cytotoxicity of Giardia aldolase inhibitor hits; shares compounds with Giardia FBPA inh-1; mammalian cell viability counter-screen, qHTS; Potency, µM (doses to about 57.5 µM), inactives show top-dose viability change, negative = toxicity, usual class: inhibitors; 4% of 1,500 active; AID 2786;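 note: Chinese hamster ovary cells used as mammalian cytotoxicity surrogate; viability measured as cellular ATP by luminescence; compound exposure lasted 48 h before reading; nearly all actives have a fitted effect of over 60% in size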
Giardia FBPA inh-2 – confirmation of Giardia fructose-bisphosphate aldolase inhibitors | shares compounds with Giardia FBPA inh-1 | purified Giardia aldolase enzyme activity, qHTS | Potency, µM (doses to about 57.5 µM), inactives show top-dose activity change, negative = inhibition, most hits filed as inhibitors | 5% of 1,500 active; note: nearly all actives have a fitted effect of over 45% in size
Rabbit aldolase – rabbit FBP aldolase inhibition by Giardia aldolase hits | AID 2794 | 4% of 1,500 active | Rabbit muscle FBPA enzyme inhibition, selectivity counter-screen | shares compounds with Giardia FBPA inh-1 | Potency, µM (titrated, usually from 57.5 µM), inactives show top-dose activity, negative = inhibition, usual class: inhibitors; note: nearly all actives have a fitted effect of over 60% in size
Target sequence (P00883 whole entry, looked up): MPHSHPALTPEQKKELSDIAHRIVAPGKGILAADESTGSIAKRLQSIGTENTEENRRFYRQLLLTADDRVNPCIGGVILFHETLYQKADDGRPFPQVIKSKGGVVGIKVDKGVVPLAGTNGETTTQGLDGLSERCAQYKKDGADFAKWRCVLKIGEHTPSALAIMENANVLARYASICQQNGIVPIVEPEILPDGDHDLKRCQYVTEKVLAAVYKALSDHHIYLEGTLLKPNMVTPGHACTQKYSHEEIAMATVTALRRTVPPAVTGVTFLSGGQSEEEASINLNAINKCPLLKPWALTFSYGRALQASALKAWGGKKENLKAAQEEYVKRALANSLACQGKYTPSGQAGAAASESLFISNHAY
GAPDH coupling – counter-screen for Giardia aldolase inhibitors: GAPDH coupling enzyme; shares compounds with Giardia FBPA inh-1; GAPDH coupling enzyme counterscreen, biochemical, qHTS; Potency, µM (top dose mostly 57.5 µM), for the others: top-dose activity change, negative = inhibition, most hits filed as inhibitors; 6% of 1,500 active; note: nearly all actives have a fitted effect of over 55% in size
* = called active by the depositor; i = inactive; ? = inconclusive; / = not tested or not shown; [ ] = another dose, or the depositor's remark. Unless noted, calls come from the whole dose curve; as a rule, active = well fitted curve in the direction sought with a large enough effect; inconclusive = small, poorly fitted or top-dose-only effect, or another doubt; inactive = no such curve, though single readings can be large; an effect the other way counts as inactive or inconclusive. % is set by controls: 0 for no effect and ±100 for the full control effect; potency is the fitted concentration of half-maximal effect.

SMILES | FMDV antiviral | Giardia FBPA inh-1 | Vaccinia mCherry | VACV Venus inh | Giardia growth | Mammal cell tox | Giardia FBPA inh-2 | Rabbit aldolase | GAPDH coupling
C=CC[C@@H]1C=C[C@H](O/N=C(\C)CCN2CCCCc3nc(C)c(C)cc32)[C@H](CO)O1 | / | 1%[12.9 µM] | / | / | / | / | / | / | /
S=C(Nc1ccc2nsnc2c1)N1CCCC1 | 85% | 6.3µM* | -5% | 10% | -8% | -6% | ? | ? | ?
CC(CN1CCCC1)OC(=O)c1ccc(F)cc1 (configuration not stated) | -13% | ? | -14% | -4% | / | / | / | / | /
CCC1(c2ccccc2)NC(=O)NC1=O (configuration not stated) | / | -3% | / | / | / | / | / | / | /
COc1ccc2c(c1)-c1nc(-n3ncc(C(=O)N(C)CC4CCCN(C)C4)c3C)ncc1CC2 (configuration not stated) | -17% | / | -15% | -2% | / | / | / | / | /
Cc1ccc(C(=O)Nc2nnc(-c3ccncc3)o2)cc1 | 33% | 14µM* | -3% | -11% | -5% | 12% | 13% | 4% | -13%
CCCCc1cc2c(cn1)=C(OC(=O)c1cccs1)C(C)(OC(=O)CC)C(=O)C=2 (configuration not stated) | / | -2%[12.9 µM] | / | / | / | / | / | / | /
COc1ccc(CNc2ncc(-c3cccc([N+](=O)[O-])c3)n2C)c(OC)c1OC | -22% | 25µM* | / | / | ? | -12% | -4% | -4% | 4%
Cc1nnc(N/N=C/c2c(Cl)cccc2Cl)n1N | -7% | 22µM* | -22% | -16% | 13% | 8% | -15% | -3% | -1%
Cc1cc(=O)oc(C)c1C(=O)Nc1ccc2ncccc2c1 | -11% | -23% | / | / | / | / | / | / | /
Cc1c(C(=O)NCCCN2CCCC2=O)cnn1-c1ncc2c(n1)-c1ccccc1CC2 | 29% | / | ? | -25% | / | / | / | / | /
N#Cc1ccccc1NC(=S)NC(=O)c1cccs1 | 42% | 10µM* | / | / | ? | -13% | ? | ? | ?
NNC(=S)NC1CCS(=O)(=O)C1 (configuration not stated) | -14% | 18µM* | i | -15% | 29% | 11% | -3% | 12% | 2%
Cc1oc(CSCCSCc2cc(C(=O)O)c(C)o2)cc1C(=O)O | -1% | 14µM* | / | / | 61% | 9% | -1% | -7% | 11%
COc1cccc(NC2=C(C#N)C(=O)NC(c3cccc(OC)c3O)S2)c1 (configuration not stated) | 15% | 16µM* | / | / | ? | 3% | ? | -2% | -25%
COC(=O)[C@@H]1C[C@H](NC(=O)c2cc(C(F)(F)F)ccc2Cl)CN1Cc1cccc(O)c1 | -11% | / | -6% | 8% | / | / | / | / | /
O=c1c(-c2ccc(O)cc2)coc2cc(O[C@@H]3O[C@H](CO)[C@@H](O)[C@H](O)[C@H]3O)cc(O)c12 | / | -3% | / | / | / | / | / | / | /
C1CCC(NC2=NCCO2)CC1 | 0% | / | -29% | ? | / | / | / | / | /
COc1ccc(NC(=O)C(NCC(C)C)c2ccccc2)cc1Cl (configuration not stated) | 3% | 14µM* | -2% | 10% | ? | 2% | 8% | 20% | 2%
Cc1cc(-n2c(C)cc(C(=O)COc3ccc4ccc(=O)oc4c3)c2C)no1 | -29% | ? | 0% | 2% | / | / | / | / | /
O=S1(=O)N=C(N/N=C/c2cccs2)c2ccccc21 | 8% | 2µM* | -17% | -9% | -3%[38.3 µM] | -5% | 1% | 12% | 4%
